Assay [1] in a line: A High-Content qHTS Against Drug Library for the Identification of Small Molecules that Inhibit DYT1 Early Onset Primary Dystonia-Associated Cell Pathology (AID 1645839; calls by dose curve; further: series mostly up to about 46 µM). An outline of the steps: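 Readout: %pathology, the punctate EGFP-TorsinA distribution from imaging, as the primary channel and cell count as the toxicity counterscreen. HEK293 Flp-In cells expressing delE TorsinA were induced with tetracycline and treated with compound for 48 h.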
On the technique in general: Quantitative high-throughput screening tests each substance at several concentrations.

Assay [2] deals with Cytochrome P450 2D6 (Homo sapiens) (UniProt P10635). The assay can be described thus: Cytochrome P450 family 2 subfamily D member 6 (CYP2D6) small molecule antagonists: luciferase biochemical (cell-free) qHTS assay (AID 1645840). Further: nearly all actives have a fitted effect of over 55% in size. Further: potency means the concentration at half of the fitted maximal effect. On activity change, negative = inhibition: series mostly up to about 57 µM; on the % scale 0 is the no-effect control and ±100 the full control effect. An outline of the steps:
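P450-Glo luminescent screen: recombinant CYP2D6 enzyme–proluciferin substrate mix preincubated with compound 10 min at room temperature, then NADPH regeneration added for 1 h at room temperature. Detection reagent added for 20 min; luciferin light read as relative luminescence units.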

Assay [3] deals with Cytochrome P450 2C9 (Homo sapiens) (UniProt P11712). The assay is described as follows: Cytochrome P450 family 2 subfamily C member 9 (CYP2C9) small molecule antagonists: luciferase biochemical (cell-free) qHTS assay (AID 1645842). Further: nearly all actives have a fitted effect of over 55% in size. Further: potency means the concentration at half of the fitted maximal effect. On activity change, negative = inhibition: series mostly up to about 57 µM; on the % scale 0 is the no-effect control and ±100 the full control effect. An outline of the steps: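 Luminescence, after 20 min with luciferin detection reagent, reflected CYP2C9 turnover during a 1 h NADPH-driven reaction at 37C. Enzyme-substrate mix contained 0.4% bovine serum albumin and was preincubated with compound 10 min at room temperature.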
Cytochrome P450 2C9 (Homo sapiens), sequence (P11712 whole entry, looked up): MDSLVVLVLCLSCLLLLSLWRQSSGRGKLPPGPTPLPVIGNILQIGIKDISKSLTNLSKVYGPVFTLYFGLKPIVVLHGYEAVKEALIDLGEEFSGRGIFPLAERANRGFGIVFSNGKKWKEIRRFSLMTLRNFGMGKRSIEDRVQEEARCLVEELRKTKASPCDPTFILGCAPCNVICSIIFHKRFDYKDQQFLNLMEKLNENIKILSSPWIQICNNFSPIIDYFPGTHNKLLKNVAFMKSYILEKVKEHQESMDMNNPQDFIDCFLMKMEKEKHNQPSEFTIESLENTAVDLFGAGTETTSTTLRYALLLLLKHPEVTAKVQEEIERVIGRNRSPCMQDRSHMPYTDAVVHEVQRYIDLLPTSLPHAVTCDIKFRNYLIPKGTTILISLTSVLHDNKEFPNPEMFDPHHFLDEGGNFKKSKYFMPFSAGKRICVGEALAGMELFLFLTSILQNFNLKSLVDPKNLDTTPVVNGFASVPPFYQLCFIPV

A short description of assay [4]: Primary qHTS for inhibitors of nuclear receptor binding SET domain protein 2 (NSD2) in an isogenic RCH-ACV NSD2 p.E1099K mutant (9B) (AID 1645876; active means well fitted curve in the direction sought with a large enough effect; an effect the other way counts as inactive or inconclusive; further: nearly all actives have a fitted effect of over 70% in size; further: potency means the concentration at half of the fitted maximal effect).
Assay [5] in a line: Primary qHTS for inhibitors of nuclear receptor binding SET domain protein 2 (NSD2) in an RCH-ACV wild type WT cells (2C) (AID 1645877; active means well fitted curve in the direction sought with a large enough effect; an effect the other way counts as inactive or inconclusive; further: nearly all actives have a fitted effect of over 70% in size; further: potency means the concentration at half of the fitted maximal effect).
For assay [6], the target named is Cytochrome P450 3A4 (Homo sapiens) (UniProt P08684). The assay is described as follows: Cytochrome P450 family 3 subfamily A member 4 (CYP3A4) small molecule antagonists: luciferase qHTS assay (AID 1645841). Further: nearly all actives have a fitted effect of over 45% in size. An outline of the steps: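 P450-Glo CYP3A4 enzyme with proluciferin substrate was preincubated with DMSO-dissolved compounds for 10 min at room temperature. NADPH regeneration solution started a 1 h reaction. Detection reagent stopped it, and luminescence was read after 20 min.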
Cytochrome P450 3A4 (Homo sapiens), sequence (P08684 whole entry, looked up): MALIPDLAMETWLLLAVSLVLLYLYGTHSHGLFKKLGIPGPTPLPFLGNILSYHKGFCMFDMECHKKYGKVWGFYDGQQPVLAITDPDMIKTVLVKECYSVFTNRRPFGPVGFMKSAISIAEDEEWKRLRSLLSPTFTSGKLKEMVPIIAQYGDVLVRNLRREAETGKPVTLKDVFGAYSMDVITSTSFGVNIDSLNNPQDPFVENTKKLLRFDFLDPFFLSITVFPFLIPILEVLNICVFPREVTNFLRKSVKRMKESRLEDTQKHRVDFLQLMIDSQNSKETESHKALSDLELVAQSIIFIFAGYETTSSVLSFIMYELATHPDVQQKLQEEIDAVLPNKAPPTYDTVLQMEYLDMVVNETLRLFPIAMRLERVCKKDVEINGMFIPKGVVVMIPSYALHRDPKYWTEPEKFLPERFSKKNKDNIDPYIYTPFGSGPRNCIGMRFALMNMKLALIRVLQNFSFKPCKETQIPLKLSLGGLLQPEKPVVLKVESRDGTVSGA

For assay [7], the target named is N-terminal Xaa-Pro-Lys N-methyltransferase 1 (Homo sapiens) (UniProt Q9BV86). The assay can be described thus: Confirmatory qHTS for Inhibitors of N-terminal methyltransferase 1 (NTMT1): MTaseGlo Assay (AID 1645874; active means well fitted curve in the direction sought with a large enough effect; an effect the other way counts as inactive or inconclusive; further: potency means the concentration at half of the fitted maximal effect; nearly all actives have a fitted effect of over 65% in size). Summed up: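 NTMT1 (125 nM) preincubated 15 min with compound and 100 uM SAM, then 1 uM SPKRIA peptide added for 30 min at room temperature. SAH detected by MTase-Glo luminescence; normalized to no-enzyme and DMSO controls, fitted to 4-parameter Hill.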
N-terminal Xaa-Pro-Lys N-methyltransferase 1 (Homo sapiens), sequence (Q9BV86 whole entry, looked up): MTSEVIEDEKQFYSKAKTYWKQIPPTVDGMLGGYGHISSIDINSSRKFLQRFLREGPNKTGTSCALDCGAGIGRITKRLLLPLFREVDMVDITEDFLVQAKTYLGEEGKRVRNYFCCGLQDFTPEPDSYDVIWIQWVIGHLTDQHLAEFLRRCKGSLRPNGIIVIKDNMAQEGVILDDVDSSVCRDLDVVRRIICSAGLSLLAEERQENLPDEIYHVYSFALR

A short description of assay [8]: NCATS anti-infectives library activity on HEK293 viability as a counter-qHTS vs the C. elegans viability qHTS (AID 1745854; active means well fitted curve in the direction sought with a large enough effect; an effect the other way counts as inactive or inconclusive; further: on the % scale 0 is the no-effect control and ±100 the full control effect). An outline of the steps: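 HEK293 cells, 1500 per well, exposed 24 hr at 37C in 5% CO2 to compounds in a 1:5 titration, up to 41.7 uM final. Viability read as CellTiter-Glo luminescence after 10 min at room temperature.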

Molecules are shown by their SMILES. Results filed as inconclusive are left out. Unmarked numbers belong to inactive results. Activity calls are given as the source filed them. Unless noted, the call rests on the fitted dose curve; in most records, active means well fitted curve in the direction sought with a large enough effect in the repeat runs; inconclusive means weak or mixed curves; inactive means no such curve, though single readings can be large; an effect the other way counts as inactive or inconclusive. *1 amine or outer side, *2 acyl side, *3 side chain or, on linkers, in order; H or OH if unused. Where a SMILES comes first, the peptide text is derived from it. Bridges are numbered along the chain shown (N, C = ends). [ ]: non-standard residue; d: D form. The star is where a group is joined. ξ: configuration not given here. X10 = NC1=NCCC(C(N[*:1])C(=O)[*:2])N1; ΔAla(3-NHCONH2) = NC(=O)NC=C(N)C(=O)O; ξβ3hOrn = NCCCC(N)CC(=O)*; Dap = NC[CH](N)C(=O)O

Cytochrome P450 2D6 (Homo sapiens), sequence (P10635 whole entry, looked up): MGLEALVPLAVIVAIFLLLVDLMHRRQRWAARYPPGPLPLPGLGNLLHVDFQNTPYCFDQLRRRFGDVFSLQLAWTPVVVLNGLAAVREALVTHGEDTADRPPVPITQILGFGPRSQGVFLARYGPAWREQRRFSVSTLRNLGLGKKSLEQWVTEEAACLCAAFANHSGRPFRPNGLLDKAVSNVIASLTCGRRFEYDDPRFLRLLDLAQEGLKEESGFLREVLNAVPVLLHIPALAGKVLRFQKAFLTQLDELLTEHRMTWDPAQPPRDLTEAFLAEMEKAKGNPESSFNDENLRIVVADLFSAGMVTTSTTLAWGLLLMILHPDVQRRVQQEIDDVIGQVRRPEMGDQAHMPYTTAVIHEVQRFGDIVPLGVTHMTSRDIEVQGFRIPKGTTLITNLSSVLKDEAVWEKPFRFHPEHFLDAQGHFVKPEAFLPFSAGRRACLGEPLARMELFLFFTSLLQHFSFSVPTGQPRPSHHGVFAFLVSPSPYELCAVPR

For `CC1CC(=O)NN=C1c1ccc(NCC(C)(C)NCC(O)COc2cc(Cl)ccc2C#N)cc1` (stereo unspecified), the Potency result in assay [1], in assay [4] and in assay [5] was “inactive” each time. Also, the values for the Potency in assay [2] and in assay [3] were 0.871 µM (active) and 0.977 µM (active), respectively.

Take `CC(=O)O[C@@H]1CC2C3CCc4cc(OC(=O)c5ccccc5)ccc4C3CCC2(C)[C@H]1OC(C)=O` (stereo partly specified): the Potency result in assay [1], in assay [2], in assay [3], in assay [4] and in assay [5] was “inactive” each time.

For the compound `OC[C@]1(O)OC[C@@H](O)[C@H](O)[C@@H]1O`, the Potency entry in assay [1], in assay [2], in assay [3], in assay [4] and in assay [5] was “inactive” in each case.

Turning to `CN(C)[C@@H]1C(=O)C(C(N)=O)=C(O)[C@@]2(O)C(=O)C3=C(O)c4c(O)cccc4C[C@H]3C[C@@H]12`, the Potency result in assay [1], in assay [2], in assay [6] and in assay [3] was “inactive” throughout.

Turning to `O=P(O)(O)OCC(O)CO` (stereo unspecified), the Potency result in assay [1], in assay [2], in assay [3], in assay [4] and in assay [5] was “inactive” in each case.

Consider `COC(=O)c1cc(Cl)c(NC(C)=O)cc1OC`, for which the Potency entry in assay [1], in assay [2], in assay [3], in assay [4] and in assay [5] was “inactive” in each case.

Turning to `NC(=O)NS(=O)(=O)c1ccc(Cl)cc1`, the Potency entry in assay [1] and in assay [2] was “inactive” each time.

Turning to `N#C/C(=C1/SC[C@@H](c2ccc(Cl)cc2Cl)S1)n1ccnc1`, the Potency entry in assay [1] was “inactive”. Also, the Potency in assay [2] was 0.0871 µM (active); in assay [3] it was 0.436 µM (active); in assay [4], 13.3 µM (active); in assay [5] it was 11.9 µM (active).

With `O=C(c1ccccc1)c1ccccc1`, the Potency result in assay [1] was “inactive”.

Turning to `CC(C)=CCC/C(C)=C/CC/C(C)=C/CCC(=O)OC/C=C(\C)CCC=C(C)C`, the Potency result in assay [1], in assay [2], in assay [3], in assay [4] and in assay [5] was “inactive” each time.

In the case of `CC(=O)N(c1onc(C)c1C)S(=O)(=O)c1ccc(N)cc1`, the Potency entry in assay [1], in assay [2], in assay [3], in assay [4] and in assay [5] was “inactive” throughout.

As to `N#CSCC(=O)O`, the Potency result in assay [1], in assay [2] and in assay [3] was “inactive” in each case.

For `Cc1cc(O)c(C)c(C)c1O`, the Potency entry in assay [1], in assay [2], in assay [3], in assay [4] and in assay [5] was “inactive” throughout.

As to `NCCCC(N)CC(=O)NCC1NC(=O)C(CO)NC(=O)C(N)CNC(=O)C(C2CCN=C(N)N2)NC(=O)C(=CNC(N)=O)NC1=O` (stereo not drawn) (H-[Dap]S[Dap](ξβ3hOrn)[ΔAla(3-NHCONH2)][X10]; lactam 1-C; configuration not given here), the % pathology change, negative = correction in assay [1] was -14.9% [at 0.369 µM]. The activity change, negative = inhibition in assay [2] was 0.741% [at 0.91 µM]; in assay [6], -11.7% [at 0.91 µM]; in assay [3], 7.44% [at 0.91 µM]. Also, the outcome in assay [4] and in assay [5] was “inactive [at 0.588 µM]” in each case.

As for `CC(C)C[C@H](NC(=O)CNC(=O)[C@H](Cc1ccc(O)cc1)NC(=O)[C@H](CO)NC(=O)[C@H](Cc1c[nH]c2ccccc12)NC(=O)[C@H](Cc1cnc[nH]1)NC(=O)[C@@H]1CCC(=O)N1)C(=O)N[C@@H](CCCN=C(N)N)C(=O)N1CCC[C@H]1C(=O)NCC(N)=O` (stereo in doubt), the Potency entry in assay [1] and in assay [2] was “inactive” in each case.

`O=C(C1CCCCC1)N1CC(=O)N2CCCc3ccccc3C2C1` (stereo unspecified): the Potency result in assay [1] and in assay [2] was “inactive” each time.

With `O=C1OC2(c3ccccc31)c1cc(I)c(O)c(I)c1Oc1c2cc(I)c(O)c1I`, in assay [1], the Potency result was “inactive”. The Potency is 17.4 µM (active) in assay [2], 19.5 µM (active) in assay [3] and 1.9 µM (active) in assay [7].

For the compound `CC(C)(C)c1cc(C=O)cc(C(C)(C)C)c1O`, the Potency entry in assay [1] and in assay [2] was “inactive” throughout.

With `CC(=O)CC/C=C(\C)CC/C=C(\C)CC/C=C(\C)CCC=C(C)C`, the Potency result in assay [1] was “inactive”.

With `CC(C)C(=O)Nc1cccc(C(F)(F)F)c1`, the Potency result in assay [1], in assay [2], in assay [3] and in assay [4] was “inactive” each time.

On to `C[N+]1(C)CCC(OC(=O)C(O)(c2ccccc2)C2CCCC2)C1` (stereo unspecified), for which the Potency result in assay [1] was “inactive”.

Consider `CO/N=C(/C(=O)N[C@@H]1C(=O)N2C(C(=O)OCOC(=O)C(C)(C)C)=C(C)CS[C@H]12)c1csc(N)n1`, for which the Potency result in assay [1] and in assay [2] was “inactive” each time. Moreover, the Potency in assay [3] was 17.4 µM (active).

As for `O=C(O)CCCC[C@@H]1SC[C@@H]2NC(=O)N[C@@H]21`, the Potency result in assay [1], in assay [2], in assay [3], in assay [4] and in assay [5] was “inactive” throughout.

For `N#CC1(c2ccc(F)cc2)CCC(=O)CC1`, the Potency result in assay [1], in assay [2], in assay [3], in assay [4] and in assay [5] was “inactive” in each case.

As for `CC(=O)c1ccc(O)c(C(N)=O)c1`, the Potency entry in assay [1], in assay [2], in assay [3], in assay [4] and in assay [5] was “inactive” throughout.

For the compound `Nc1ccc(C(=O)OCC(O)CO)cc1` (stereo unspecified), the Potency result in assay [1], in assay [2], in assay [3], in assay [4] and in assay [5] was “inactive” in each case.

Turning to `CCc1cc(S(=O)(=O)O)c2cc(C(C)C)cccc1-2`, the Potency result in assay [1], in assay [2] and in assay [3] was “inactive” each time.

In the case of `COC(=O)/C=C\C(=O)OC`, the Potency entry in assay [1], in assay [2], in assay [3], in assay [4] and in assay [5] was “inactive” in each case.

`CC(=O)O[C@@H]1C(=O)O[C@@H]2[C@H]1OC(=O)[C@@H]2OC(C)=O`: the Potency entry in assay [1], in assay [2] and in assay [3] was “inactive” each time.

For the compound `CO/N=C(/C(=O)N[C@@H]1C(=O)N2C(C(=O)[O-])=C(C[n+]3ccn4ncccc43)CS[C@H]12)c1nsc(N)n1`, the Potency entry in assay [1], in assay [2] and in assay [3] was “inactive” each time.

With `Nc1nc(=O)n([C@@H]2O[C@H](CO)[C@@H](O)[C@@H]2F)cc1I`, the Potency entry in assay [8] was “inactive”.

Consider `COc1ccc(/C(C)=C/C(=O)O)c(OC)c1`, for which the Potency entry in assay [1], in assay [2], in assay [4] and in assay [5] was “inactive” each time.

For `CC(NN)c1ccccc1` (stereo unspecified), the Potency entry in assay [1], in assay [4] and in assay [5] was “inactive” each time.

As for `COc1ccc2cc(C=O)ccc2c1`, the Potency entry in assay [1], in assay [4] and in assay [5] was “inactive” in each case. Also, in assay [3], the Potency was 12.3 µM (active).

For the origin of these results see PubChem BioAssay (NCATS).
